Inconclusive results are not listed. Entries that show only a call come without a potency. The source made the active and inactive calls. Calls come from the whole dose curve; as a rule, active = well fitted activation curve with a large enough effect; inconclusive = small, poorly fitted or top-dose-only effect; inactive = flat fitted curve, though single readings scatter.
Biological target: Relaxin receptor 2 (Homo sapiens) (UniProt Q8WXD0)
Test: qHTS Assay for Agonists of the Relaxin Receptor RXFP1: RXFP2 Hit Validation; note: nearly all actives have a fitted effect of over 65% in size
Settings: HEK293 RXFP2 cAMP TR-FRET, 30 min; series mostly up to 44.7 µM
Excerpt: NIH Chemical Genomics Center [NCGC] NIH Molecular Libraries Probe Production Centers Network [MLPCN] MLPCN Grant: R03 MH085705-01A1 Assay Submitter (PI): Alexander Agoulnik NCGC Assay Overview: The relaxin hormone is involved in the variety of biological functions in normal tissues and diseases. The role of relaxin is well-established in female reproduction and parturition, mammary gland and endometrial development, maintenance of myometrial quiescence during pregnancy. Relaxin signaling through its G protein-coupled receptor (GPCR) RXFP1 results in ECM remodeling through regulation of collagen deposition, cell invasiveness, proliferation and overall tissue homeostasis. […] Recombinant human relaxin (rhRlx) is currently being tested in clinical trials as a protective agent in congestive heart failure, in treating severe preeclampsia, and as an anti-fibrotic agent in systemic sclerosis. Upon relaxin binding RXFP1 activation leads to the activation of adenylate cyclase (AC) via Gs. cAMP will activate PKA, which phosphorylates many signaling proteins. Thus, detection of cAMP increase is an easy and reliable indication of relaxin receptor activation. To screen for agonists of the relaxin receptor, a HEK293T cell line stably transfected with RXFP1 was used. RXFP1 activation was assayed by changes in cAMP levels as detected with a time-resolved fluorescence energy transfer (TR-FRET) cAMP detection kit. This assay measures activation of a cell expressing RXFP2, another GPCR targeted by relaxin, to determine the selectivity of compounds for RXFP1.
NCGC Assay Protocol Summary: This is a cell-based assay for cAMP second messenger response to screen for agonists of the RXFP2 receptor. The assay was conducted in the presence of a PDE4 inhibitor (Ro 20174). The cells were lysed and the cAMP levels were measured with a TR-FRET cAMP kit. Presence of cAMP in the cell lysate disrupts binding between the cryptate-labeled anti-cAMP and d2-labeled cAMP pair, leading to a decrease in the TR-FRET signal. Data were normalized to the controls for basal activity (buffer only) and 100% activity (29 nM porcine relaxin). The EC50 values were determined from concentration-response data modeled with the standard Hill equation 1536-well assay protocol for the HEK293 RXFP2 cAMP assay: (1) Add 3 ul HEK293 RXFP2 cell culture. 2000 cells/well in DMEM/F12, 10% FBS, 1x Pen/Strep (dispensed offline with MultiDrop Combi). (2) Incubate 16-24 hr at 37C, 5% CO2. (3) Add 1 ul 400uM Ro20174 in DPBS, 0.05% BSA, 0.005% Tween 20. (3) Add 23 nl compounds in DMSO solution. Final concentration was 0.5 - 58 uM. (4) Incubate 30 min at 37C, 5% CO2. (5) Add 1 ul cAMP-d2 in lysis buffer (HTRF cAMP HiRange kit, CisBio). (6) Add 1 ul anti-cAMP antibody-cryptate in lysis buffer (HTRF cAMP HiRange kit, CisBio). […]
Potency is the fitted concentration of half-maximal effect.

Chain of Relaxin receptor 2 (Homo sapiens) (Q8WXD0 whole entry, looked up): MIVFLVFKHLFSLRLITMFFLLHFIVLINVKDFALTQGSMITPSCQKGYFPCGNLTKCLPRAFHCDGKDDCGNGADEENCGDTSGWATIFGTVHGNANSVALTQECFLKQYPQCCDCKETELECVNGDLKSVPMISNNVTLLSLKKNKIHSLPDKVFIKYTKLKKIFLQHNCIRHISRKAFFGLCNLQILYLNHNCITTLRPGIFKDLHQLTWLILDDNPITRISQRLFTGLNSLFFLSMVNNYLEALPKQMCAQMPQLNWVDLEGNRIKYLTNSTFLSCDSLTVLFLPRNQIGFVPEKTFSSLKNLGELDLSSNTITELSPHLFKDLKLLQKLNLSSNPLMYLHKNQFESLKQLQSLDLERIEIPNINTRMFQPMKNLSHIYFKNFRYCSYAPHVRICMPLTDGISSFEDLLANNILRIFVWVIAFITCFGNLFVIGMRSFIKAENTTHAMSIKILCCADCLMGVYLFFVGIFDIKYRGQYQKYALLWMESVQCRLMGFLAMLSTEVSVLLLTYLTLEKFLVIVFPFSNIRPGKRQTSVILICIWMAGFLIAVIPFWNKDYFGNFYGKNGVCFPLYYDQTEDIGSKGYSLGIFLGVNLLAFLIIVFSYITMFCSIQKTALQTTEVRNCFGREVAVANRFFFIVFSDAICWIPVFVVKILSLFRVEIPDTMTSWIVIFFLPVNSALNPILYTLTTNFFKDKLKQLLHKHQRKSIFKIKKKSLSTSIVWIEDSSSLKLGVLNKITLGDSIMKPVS

SMILES | Potency
CCC(Oc1cc(Cl)ccc1Cl)C(=O)N1CCC2(CC1)OCCO2 (centres undefined) | inactive
O=C(O)c1sc2cc(Cl)ccc2c1Cl | inactive
CCNC(=O)[C@H]1O[C@@H](n2cnc3c(N)ncnc32)[C@H](O)[C@@H]1O | 0.974 µM (active)
Nc1ncc2[nH]cnc2n1 | 17.4 µM (active)

From PubChem BioAssay AID489043 (National Center for Advancing Translational Sciences (NCATS), 2010)
